Laboratory results: PubChem BioAssay (Tox21)
Results filed as inconclusive are left out. Where a call stands in place of a potency, no number is given. A number with no mark means an inactive call. Activity calls are given as the source filed them. Unless noted, calls come from the whole dose curve; as a rule, active = well fitted curve in the direction sought with a large enough effect in the repeat runs; inconclusive = weak or mixed curves; inactive = no such curve, though single readings can be large; an effect the other way counts as inactive or inconclusive.

Assays:
[1] = qHTS assay to identify small molecule antagonists of the estrogen related receptor (ERR) signaling pathway from Tox21 library - cell viability counter screen (AID 1224834); note: nearly all actives have a fitted effect of over 30% in size
Summary of the method: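 Fluorescence from CellTiter-Fluor gives the viability read-out, taken 30 min after reagent addition. Before that, ERR cells seeded 6 h earlier were incubated with compounds for 17.5 h at 37 C.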

[2] = biological target: Luciferin 4-monooxygenase (Photinus pyralis) (UniProt P08659); experiment: qHTS assay to identify small molecule inhibitors of firefly luciferase (AID 1224835); note: nearly all actives have a fitted effect of over 25% in size
Sequence of Luciferin 4-monooxygenase (Photinus pyralis) (P08659 whole entry, looked up): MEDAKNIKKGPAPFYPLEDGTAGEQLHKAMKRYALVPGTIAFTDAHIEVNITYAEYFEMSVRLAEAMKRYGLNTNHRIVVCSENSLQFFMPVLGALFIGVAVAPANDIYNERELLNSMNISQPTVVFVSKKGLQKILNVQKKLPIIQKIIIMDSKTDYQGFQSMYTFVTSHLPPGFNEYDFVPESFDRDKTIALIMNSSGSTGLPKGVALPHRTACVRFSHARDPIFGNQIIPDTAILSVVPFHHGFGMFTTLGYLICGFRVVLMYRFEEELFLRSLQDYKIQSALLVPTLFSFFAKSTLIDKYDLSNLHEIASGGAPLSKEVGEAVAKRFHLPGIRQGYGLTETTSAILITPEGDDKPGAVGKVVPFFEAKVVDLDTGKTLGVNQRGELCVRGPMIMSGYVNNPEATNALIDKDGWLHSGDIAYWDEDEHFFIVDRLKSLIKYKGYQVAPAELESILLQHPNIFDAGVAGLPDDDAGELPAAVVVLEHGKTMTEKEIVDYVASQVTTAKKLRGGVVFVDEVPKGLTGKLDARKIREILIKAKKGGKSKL
Summary of the method: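 Biochemical qHTS: compounds run as interplate titrations against purified firefly enzyme, with D-luciferin and ATP each at its KM concentration. Light output recorded by CCD imaging.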

[3] = qHTS assay to identify small molecule agonists of the constitutive androstane receptor (CAR) signaling pathway - cell viability counter screen (AID 1224836); note: nearly all actives have a fitted effect of over 45% in size
Summary of the method: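 23 h treatment, 37 C, 5% CO2. Cell line: HepG2 stably expressing hCAR with a CYP2B6-2.2kb construct. Co-treatment: PK11195, 0.75 uM final. Read-out: CellTiter-Fluor fluorescence intensity.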

[4] = qHTS assay to identify small molecule antagonists of the estrogen related receptor signaling pathway with the pleiotropic PPARgamma coactivator (PGC) from Tox21 10K library - cell viability counter screen (AID 1224840; active = well fitted cell-killing curve with a large enough effect in the repeat runs, not every such curve was filed as active; note: nearly all actives have a fitted effect of over 40% in size)
Summary of the method: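 PGC/ERR cells, 2,000/well; 6 h pre-incubation 37 C/5% CO2; cpd in DMSO via pin tool; 17.5 h 37 C; CellTiter-Fluor, 30 min; fluorescence.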

[5] = qHTS assay to identify small molecule antagonists of the constitutive androstane receptor (CAR) signaling pathway - cell viability counter screen (AID 1224837); note: nearly all actives have a fitted effect of over 45% in size
Summary of the method: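 HepG2-CYP2B6-hCAR cells, 2500/well, 4 hr pre-incubation; compound titration, 15 conc.; CITCO 50 nM final; 23 hr, 37 C/5% CO2; CellTiter-Fluor, fluorescence intensity.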

[6] = biological target: Nuclear receptor subfamily 1 group I member 3 (Homo sapiens) (UniProt Q14994); experiment: qHTS assay to identify small molecule antagonists of the constitutive androstane receptor (CAR) signaling pathway (AID 1224838);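 note: HepG2 cells stably expressing hCAR with CYP2B6 luciferase reporter stimulated by CITCO; nearly all actives have a fitted effect of over 40% in size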
Sequence of Nuclear receptor subfamily 1 group I member 3 (Homo sapiens) (Q14994 whole entry, looked up): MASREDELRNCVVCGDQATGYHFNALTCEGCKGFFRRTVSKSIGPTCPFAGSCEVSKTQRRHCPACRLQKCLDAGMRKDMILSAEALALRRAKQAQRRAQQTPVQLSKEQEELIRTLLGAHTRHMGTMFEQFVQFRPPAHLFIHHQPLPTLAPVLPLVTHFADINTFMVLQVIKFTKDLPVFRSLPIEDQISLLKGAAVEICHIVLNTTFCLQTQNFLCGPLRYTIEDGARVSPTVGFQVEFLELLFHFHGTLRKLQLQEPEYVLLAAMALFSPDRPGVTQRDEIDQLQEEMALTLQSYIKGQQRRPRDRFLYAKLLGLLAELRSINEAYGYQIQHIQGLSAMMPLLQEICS
Summary of the method: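 HepG2-CYP2B6-hCAR cells; 4 h pre-incubation; cpd (15 conc) + CITCO 50 nM final; 24 h, 37 C/5% CO2; ONE-Glo, luminescence.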

[7] = biological target: Nuclear receptor subfamily 1 group I member 3 (Homo sapiens) (UniProt Q14994); experiment: qHTS assay to identify small molecule agonists of the constitutive androstane receptor (CAR) signaling pathway (AID 1224839); note: nearly all actives have a fitted effect of over 15% in size;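 for activation: HepG2 cells stably carrying human CAR and a CYP2B6 luciferase reporter; series mostly up to about 92 µM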
Summary of the method: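 Compounds tested at 15 concentrations on HepG2 cells stably harbouring hCAR and CYP2B6-2.2kb reporter constructs, co-treated with PK11195 (0.75 uM final), 24 h at 37 C; luminescent reporter signal quantified.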

[8] = qHTS assay to identify small molecule antagonists of the estrogen related receptor signaling pathway with the pleiotropic PPARgamma coactivator (PGC) from Tox21 10K library (AID 1224841; call rule not given here; note: actives are mostly falling curves and most rising ones were filed inactive; nearly all actives have a fitted effect of over 50% in size)
Summary of the method: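 PGC/ERR cell line, 2,000 cells/well; 6 h pre-incubation 37 C/5% CO2; compounds (DMSO) pinned in; 18 h, 37 C; One-Glo, 30 min RT; luminescence.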

[9] = qHTS assay to identify small molecule agonists of the estrogen related receptor signaling pathway with the pleiotropic PPARgamma coactivator (PGC) from Tox21 10K library (AID 1224842); note: nearly all actives have a fitted effect of over 15% in size
Summary of the method: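 PGC/ERR reporter cell line, 2,000 cells per well, incubated 6 h at 37 C before 23 nL compound in DMSO was added. After 18 h at 37 C, One-Glo luminescence read following 30 min at room temperature.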
Potency is the fitted concentration of half-maximal effect.

| SMILES | Potency [1] | Potency [2] | Potency [3] | Potency [4] | Potency [5] | Potency [6] | Potency [7] | Potency [8] | Potency [9] | activation [7] |
| --- | --- | --- | --- | --- | --- | --- | --- | --- | --- | --- |
| Cc1ccc(Cl)c(Nc2ccccc2C(=O)O)c1Cl | inactive | inactive | inactive | inactive |  |  |  |  |  |  |
| CC(CC1c2ccccc2CCc2ccccc21)CN(C)C (stereo not given) | 33.5 µM (active) | inactive |  | inactive | 29.8 µM (active) |  |  |  |  |  |
| CC1=C(CC=O)C(C)(C)CCC1 | inactive | inactive | inactive | inactive |  |  |  |  |  |  |
| Cc1c(C)c2c(c(C)c1OC(=O)CCC(=O)OCCO)CC[C@@](C)(CCC[C@H](C)CCC[C@H](C)CCCC(C)C)O2 | inactive | inactive |  |  |  | inactive | inactive | 21.1 µM (active) | inactive |  |
| NNC(=O)CP(=O)(c1ccccc1)c1ccccc1 | inactive | inactive | inactive | inactive |  |  |  |  |  |  |
| CCOC(=O)c1ccc(O)c(O)c1 | inactive | inactive |  | inactive | inactive | inactive |  |  |  |  |
| NCCNCCO | inactive | inactive | inactive | inactive |  | inactive | inactive |  | inactive |  |
| Oc1cc2c(cc1O)[C@H]1c3ccc(O)c(O)c3OC[C@@]1(O)C2 | 39 µM (active) | 32.1 µM (active) | 49.2 µM (active) | 27.6 µM (active) |  | 49.2 µM (active) | inactive | 34.8 µM (active) | inactive |  |
| O=c1cc(-c2ccccc2)oc2cc(O)cc(O)c12 | 30.6 µM (active) | 2.52 µM (active) |  |  |  | inactive | 30.6 µM (active) |  |  |  |
| CC1(CN2CCC(n3c(=O)[nH]c4ccccc43)CC2)OCc2ccccc2-n2cccc21 (stereo not given) | 23.7 µM (active) | inactive |  |  |  | inactive | inactive |  |  |  |
| COc1cc(C(=O)NC2CCN(C)CC2)ccc1Nc1ncc2c(n1)N(C1CCCC1)CC(F)(F)C(=O)N2C | 31.5 µM (active) | inactive |  | 35.3 µM (active) |  | 8.88 µM (active) | inactive | inactive | 2.5 µM (active) |  |
| CC(C)c1nc(CN(C)C(=O)N[C@H](C(=O)N[C@@H](Cc2ccccc2)C[C@H](O)[C@H](Cc2ccccc2)NC(=O)OCc2cncs2)C(C)C)cs1 | 13.3 µM (active) | inactive |  |  |  | inactive | inactive |  | inactive |  |
| Cc1cc(=O)c2c(O)c3c(O)cc(=O)c4c3c3c(cc(O)c1c23)C(C)(C)C=4O | 1.46 µM (active) | inactive |  |  |  | 2.59 µM (active) |  |  |  | -14.4% [at 19 µM] |
| Cc1ccc2c(Br)cc(Br)c(O)c2n1 | 11.9 µM (active) | inactive | inactive |  |  | inactive | inactive |  | inactive |  |
| CN1C(=O)OC(C)(C)C1=O | inactive | inactive | inactive | inactive |  | inactive | inactive | inactive | inactive |  |
| CC(C)(O)c1ccc(CNC(=O)c2cccnc2Oc2ccc3nonc3c2)cc1 |  | inactive | inactive |  | inactive | inactive | 24.3 µM (active) |  | inactive |  |
| C=CC(=O)OCC1CC2CC1C1CCC(COC(=O)C=C)C21 (stereo not given) |  | inactive | inactive | 68.6 µM (active) | inactive | inactive | inactive |  |  |  |
| COc1ccccc1N1CCN(CCCCNC(=O)c2ccc(-c3ccc(C(C)=O)cc3)cc2)CC1 |  | inactive | inactive | inactive | inactive |  |  |  |  |  |
| C/C=C(/C(=C/C)c1ccc(O)cc1)c1ccc(O)cc1 |  | inactive | inactive | inactive | inactive | inactive | inactive |  |  |  |
| O=C=Nc1cccc(C(F)(F)F)c1 |  | inactive | inactive | inactive | inactive |  |  |  | inactive |  |
| CCOc1cccc(-n2cc(C(=O)N3CCN(c4cc(C(=O)O)c5ccccc5c4)CC3)nc2-c2ccc(C)cc2)c1 |  | inactive | inactive |  | inactive | inactive | inactive |  | inactive |  |
| O=C1c2ccccc2C(=O)C1(O)O |  | inactive |  | inactive |  |  | inactive | inactive | inactive |  |
| c1cc(N(CC2CO2)CC2CO2)ccc1Cc1ccc(N(CC2CO2)CC2CO2)cc1 (stereo not given) | 43.3 µM (active) |  |  | 30.6 µM (active) | 54.5 µM (active) |  | inactive |  | inactive |  |
| O=C(OC(=O)c1ccccc1)c1ccccc1 | inactive |  | inactive | inactive |  |  |  |  |  |  |
| CC(C)Nc1cccnc1N1CCN(C(=O)c2cc3cc(NS(C)(=O)=O)ccc3[nH]2)CC1 |  | inactive | inactive | inactive |  | inactive | inactive | inactive | inactive |  |
| Clc1ccc(Nc2nnc(Cc3ccncc3)c3ccccc23)cc1 |  |  |  | inactive |  | inactive | 7.5 µM (active) | 13.3 µM (active) | inactive |  |
| CCOC(=O)c1ccccc1C(=C1C=C(Br)C(=O)C(Br)=C1)c1cc(Br)c(O)c(Br)c1 |  | 66.8 µM (active) | inactive |  |  |  |  | 51.3 µM (active) | inactive |  |
| CCOC(=O)c1ccc(I)cc1 | inactive |  | inactive | inactive |  |  |  |  | 4.9 µM (active) |  |
| CC(=O)[C@H]1[C@H](C#N)C[C@H]2[C@@H]3CC=C4C[C@@H](O)CC[C@]4(C)[C@H]3CC[C@@]21C |  | inactive | inactive | inactive |  |  |  |  | inactive |  |
